In PubChem BioAssay (EPA / NIEHS):
Calls of active or inactive are those of the source. The calls were made as follows: active = hit-call score of the fitted dose curve at least 0.9, where 1 is the maximum; inactive = score below 0.9.

Key:
[1] = read-out: Transforming growth factor beta 1 (TGFb1), TGFB1 (gene 7040); assay: BSK_KF3CT_TGFb1: BioMAP Diversity Plus: KF3CT Assay for Transforming growth factor beta 1 (TGFb1) Biomarker Activity (AID 2283072); conditions: primary human keratinocytes with fibroblasts; actives raise or lower the signal
Summary of the method: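 Read-out: ELISA for TGF-b1 in keratinocyte/foreskin fibroblast human skin co-culture, 24 h after dosing; bidirectional curve fit vs DMSO baseline; gain or loss of signal scored.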

[2] = read-out: C-C motif chemokine 2 (Homo sapiens) (UniProt P13500); assay: BSK_KF3CT_MCP1: BioMAP Diversity Plus: KF3CT Assay for Monocyte Chemoattractant Protein 1 (MCP1/CCL2) Biomarker Activity (AID 2283073); conditions: primary human keratinocytes with fibroblasts; actives raise or lower the signal
Summary of the method: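 ELISA readout of MCP-1 after 24 h chemical dosing of a human skin primary co-culture of keratinocytes and foreskin fibroblasts. Activity was fitted in both directions against DMSO.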

[3] = read-out: urokinase plasminogen activator (uPA), PLAU (gene 5328); assay: BSK_KF3CT_uPA: BioMAP Diversity Plus: KF3CT Assay for urokinase plasminogen activator (uPA) Biomarker Activity (AID 2283075); conditions: primary human keratinocytes with fibroblasts; actives raise or lower the signal
Summary of the method: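 ELISA read-out of uPA 24 h after dosing human skin keratinocytes co-cultured with foreskin fibroblasts. Signal change fitted both ways relative to DMSO; sulforhodamine B on parallel cultures marks overt cytotoxicity.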

[4] = read-out: CD40, CD40 (gene 958); assay: BSK_LPS_CD40: BioMAP Diversity Plus: LPS Assay for CD40 Biomarker Activity (AID 2283076); conditions: primary human HUVEC with PBMC; actives raise or lower the signal
Summary of the method: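 Cells were dosed, incubated 24 h, then assayed for CD40 by ELISA. Gain or loss of signal was analysed relative to DMSO controls. The culture paired human umbilical vein endothelium with peripheral blood mononuclear cells.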

[5] = read-out: E-selectin (Homo sapiens) (UniProt P16581); assay: BSK_LPS_Eselectin: BioMAP Diversity Plus: LPS Assay for Eselectin Biomarker Activity (AID 2283077); conditions: primary human HUVEC with PBMC; actives raise or lower the signal
Summary of the method: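 Primary human vascular co-culture (endothelium plus PBMC) was dosed with chemical, then E-selectin quantified by ELISA at 24 h. Endpoint values derive from bidirectional curve fitting relative to DMSO.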

[6] = read-out: Interleukin-8 (IL8), CXCL8 (gene 3576); assay: BSK_LPS_IL8: BioMAP Diversity Plus: LPS Assay for Interleukin-8 (IL8) Biomarker Activity (AID 2283078); conditions: primary human HUVEC with PBMC; actives raise or lower the signal
Summary of the method: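 Readout is IL-8 by ELISA, taken 24 h after compounds were added to LPS-stimulated endothelial/PBMC co-cultures. Both increases and decreases relative to DMSO control were scored through bidirectional fitting.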

[7] = BSK_LPS_SRB: Viability Assessment in the BioMAP Diversity Plus: LPS Assay (AID 2283079); conditions: primary human HUVEC with PBMC;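 also: total protein by sulforhodamine B absorbance as a cytotoxicity measure; measured one day after compound addition; fitted in both directions against DMSO so loss or gain of signal counts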
Summary of the method: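 Readout is SRB absorbance at 560 nm (0.1% stain, TCA-fixed parallel cultures) as a total-protein cytotoxicity measure. Cells: primary human umbilical vein endothelium plus peripheral blood mononuclear cells, 24 h after chemical exposure; DMSO served as baseline.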

[8] = read-out: Interleukin-1 alpha (IL1a), IL1A (gene 3552); assay: BSK_LPS_IL1a: BioMAP Diversity Plus: LPS Assay for Interleukin-1 alpha (IL1a) Biomarker Activity (AID 2283080); conditions: primary human HUVEC with PBMC; actives raise or lower the signal
Summary of the method: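 ELISA read-out of IL-1 alpha from a human primary vascular co-culture (endothelium plus PBMC) under LPS, sampled 24 hours post-dosing. Activity was fitted in both directions relative to DMSO controls.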

[9] = read-out: Monocyte Chemoattractant Protein-1 (MCP1), CCL2 (gene 6347); assay: BSK_LPS_MCP1: BioMAP Diversity Plus: LPS Assay for Monocyte Chemoattractant Protein-1 (MCP1) Biomarker Activity (AID 2283081); conditions: primary human HUVEC with PBMC; actives raise or lower the signal;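 as to AC50: secreted MCP-1 protein quantified by ELISA in culture supernatant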
Summary of the method: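 Human endothelial–PBMC co-cultures were dosed with chemical, then LPS-driven MCP-1 levels were quantified by ELISA at 24 h. Activity in either direction was fitted versus DMSO negative control.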

[10] = read-out: Macrophage colony-stimulating factor (MCSF), CSF1 (gene 1435); assay: BSK_LPS_MCSF: BioMAP Diversity Plus: LPS Assay for Macrophage colony-stimulating factor (MCSF) Biomarker Activity (AID 2283083); conditions: primary human HUVEC with PBMC; actives raise or lower the signal
Summary of the method: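 ELISA readout of M-CSF after 24 h compound exposure in a human endothelial/PBMC co-culture. Activity, in either direction, is fitted relative to DMSO vehicle.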

[11] = read-out: Tissue Factor, F3 (gene 2152); assay: BSK_LPS_TissueFactor: BioMAP Diversity Plus: LPS Assay for Tissue Factor Biomarker Activity (AID 2283084); conditions: primary human HUVEC with PBMC; actives raise or lower the signal
Summary of the method: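 ELISA signal for cell-surface Tissue Factor (CD142) was read 24 h after compound dosing of an LPS-stimulated human endothelial–PBMC primary co-culture. Gain or loss of signal was scored relative to DMSO.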

[12] = read-out: Tumor necrosis factor (Homo sapiens) (UniProt P01375); assay: BSK_LPS_TNFa: BioMAP Diversity Plus: LPS Assay for Tumour Necrosis Factor alpha (TNFa) Biomarker Activity (AID 2283085); conditions: primary human HUVEC with PBMC; actives raise or lower the signal
Summary of the method: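 HUVEC/PBMC co-culture, LPS-stimulated; 24 h post-dose; TNFa by ELISA; gain or loss of signal fitted bidirectionally vs DMSO baseline.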

[13] = read-out: Vascular cell adhesion molecule 1 (VCAM1), VCAM1 (gene 7412); assay: BSK_LPS_VCAM1: BioMAP Diversity Plus: LPS Assay for Vascular cell adhesion molecule 1 (VCAM1) Biomarker Activity (AID 2283086); conditions: primary human HUVEC with PBMC; actives raise or lower the signal
Summary of the method: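 ELISA read-out of VCAM-1 at 24 h post-dosing in an LPS-driven HUVEC/PBMC primary human co-culture; gain or loss of signal fitted bidirectionally against DMSO baseline. Cytotoxicity tracked in parallel cultures by SRB total-protein staining.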

[14] = read-out: CD38, CD38 (gene 952); assay: BSK_SAg_CD38: BioMAP Diversity Plus: SAg Assay for CD38 Biomarker Activity (AID 2283087); conditions: primary human HUVEC with PBMC; actives raise or lower the signal
Summary of the method: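 Measures CD38 on a human endothelial/PBMC co-culture driven by SEB and TSST-1, 24 h after compound exposure, using ELISA with fluorescence detection; DMSO defines baseline for bidirectional curve fitting.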

[15] = read-out: CD69, CD69 (gene 969); assay: BSK_SAg_CD69: BioMAP Diversity Plus: SAg Assay for CD69 Biomarker Activity (AID 2283089); conditions: primary human HUVEC with PBMC; actives raise or lower the signal;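 as to AC50: cell surface CD69 protein quantified by ELISA with fluorescence detection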
Summary of the method: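 Primary human vascular co-culture (umbilical vein endothelium with peripheral blood mononuclear cells) exposed to test chemical for 24 h. CD69 levels quantified by fluorescence ELISA; DMSO served as negative control for bidirectional fitting.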

[16] = read-out: Monocyte Chemoattractant Protein-1 (MCP1), CCL2 (gene 6347); assay: BSK_SAg_MCP1: BioMAP Diversity Plus: SAg Assay for Monocyte Chemoattractant Protein-1 (MCP1) Biomarker Activity (AID 2283090); conditions: primary human HUVEC with PBMC; actives raise or lower the signal
Summary of the method: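 Values derive from bidirectional fitting of ELISA-measured MCP1 against DMSO controls. Readings were taken 24 h after dosing human vascular endothelial cells co-cultured with peripheral blood mononuclear cells under superantigen stimulation.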

[17] = read-out: E-selectin (Homo sapiens) (UniProt P16581); assay: BSK_SAg_Eselectin: BioMAP Diversity Plus: SAg Assay for Eselectin Biomarker Activity (AID 2283091); conditions: primary human HUVEC with PBMC; actives raise or lower the signal
Summary of the method: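 Co-culture: HUVEC + PBMC. Dose compound; 24 h. ELISA for E-selectin. Bidirectional fit vs DMSO.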

[18] = BSK_LPS_PGE2: BioMAP Diversity Plus: LPS Assay for Prostaglandin E2 (PGE2) Biomarker Activity (AID 2283082); conditions: primary human HUVEC with PBMC; actives raise or lower the signal
Summary of the method: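 ELISA read-out of PGE2 from human umbilical vein endothelial cells co-cultured with peripheral blood mononuclear cells under LPS, 24 h post-dose. Gain or loss of signal scored relative to DMSO baseline.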

[19] = read-out: CD40, CD40 (gene 958); assay: BSK_SAg_CD40: BioMAP Diversity Plus: SAg Assay for CD40 Biomarker Activity (AID 2283088); conditions: primary human HUVEC with PBMC; actives raise or lower the signal
Summary of the method: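 Compounds were dosed onto a human primary endothelial–PBMC co-culture, and after 24 h CD40 was quantified by ELISA using a fluorescence signal. Activity in either direction was fitted relative to DMSO.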

Measured: AC50

E-selectin (Homo sapiens), sequence (P16581 whole entry, looked up): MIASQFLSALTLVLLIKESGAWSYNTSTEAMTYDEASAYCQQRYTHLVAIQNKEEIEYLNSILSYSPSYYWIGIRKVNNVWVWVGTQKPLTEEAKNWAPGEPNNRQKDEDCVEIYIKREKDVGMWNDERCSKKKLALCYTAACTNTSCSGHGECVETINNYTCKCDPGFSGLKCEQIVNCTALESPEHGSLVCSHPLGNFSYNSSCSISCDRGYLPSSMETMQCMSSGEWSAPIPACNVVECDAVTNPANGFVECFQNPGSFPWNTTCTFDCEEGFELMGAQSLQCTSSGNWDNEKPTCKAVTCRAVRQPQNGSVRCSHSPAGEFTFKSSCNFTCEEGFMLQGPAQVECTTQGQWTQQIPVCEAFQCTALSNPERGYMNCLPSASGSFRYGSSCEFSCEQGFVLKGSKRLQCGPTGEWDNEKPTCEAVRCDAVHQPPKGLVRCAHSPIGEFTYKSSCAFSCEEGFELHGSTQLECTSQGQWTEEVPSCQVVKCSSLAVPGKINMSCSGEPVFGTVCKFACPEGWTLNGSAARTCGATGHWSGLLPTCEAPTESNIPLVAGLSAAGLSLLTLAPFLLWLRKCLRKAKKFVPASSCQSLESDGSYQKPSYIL
Tumor necrosis factor (Homo sapiens), sequence (P01375 whole entry, looked up): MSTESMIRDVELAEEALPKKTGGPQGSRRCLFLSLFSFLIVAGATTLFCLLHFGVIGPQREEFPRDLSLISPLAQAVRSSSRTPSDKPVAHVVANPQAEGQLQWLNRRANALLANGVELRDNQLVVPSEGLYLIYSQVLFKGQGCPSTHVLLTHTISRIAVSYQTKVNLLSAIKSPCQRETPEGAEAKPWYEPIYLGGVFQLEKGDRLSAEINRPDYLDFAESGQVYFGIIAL

Cc1cccc([N+](=O)[O-])c1C
inactive: [1] | [2] | [3] | [4] | [5] | [6] | [7] | [8] | [9] | [10] | [11] | [12] | [13] | [14] | [15] | [16] | [17]

CCCCN(CCCC)CCCC
inactive: [1] | [2] | [3] | [4] | [5] | [6] | [7] | [8] | [18] | [10] | [11] | [12] | [13] | [14] | [19] | [15] | [16] | [17]

CN1CCN(Cc2cc(-c3ccc4[nH]c(=O)oc4c3)co2)[C@@H](c2ccc(F)cc2)C1
inactive: [1] | [2] | [3] | [4] | [5] | [6] | [8] | [10] | [11] | [12]
active: [7] 25.9 µM | [9] 22.5 µM | [14] 31.5 µM | [15] 17.6 µM | [16] 11.5 µM | [17] 11.2 µM
